Source: PubChem BioAssay (NMMLSC)
A selection: hits, their analogues and other compounds. The true share with any hit is near 1.2%.
GSH bead fluor = GSH bead compound fluorescence profile; fluorescence (KMESF) at 10 µM; AID 1776; GSH beads flow cytometry, compound fluorescence 488/530 nm; stronger effect = higher value; 0.25% of 190,000 active; in the data active means fluorescence above about 89;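 further: glutathione beads carrying GST-tagged Bcl family fusion proteins plus one bare bead set; values are compound well signal with DMSO vehicle wells as background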
RGS16-Gao HTS = regulators of human RGS16-Galphao interaction; bead-based flow cytometry RGS16-Galphao binding, fluorescence; actives lie on both sides; binding response (% of control), % at 10 µM; 0.38% of 220,000 active; AID 1441; call rule not given here;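 further: Galphao activated by GDP with aluminum fluoride before binding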
Target sequence (O15492 whole entry, looked up): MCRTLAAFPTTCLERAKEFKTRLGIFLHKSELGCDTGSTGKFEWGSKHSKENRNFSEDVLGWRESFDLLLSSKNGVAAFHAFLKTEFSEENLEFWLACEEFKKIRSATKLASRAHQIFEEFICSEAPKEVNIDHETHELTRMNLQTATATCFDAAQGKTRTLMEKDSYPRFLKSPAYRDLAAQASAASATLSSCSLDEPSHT
Target sequence (P09471 whole entry, looked up): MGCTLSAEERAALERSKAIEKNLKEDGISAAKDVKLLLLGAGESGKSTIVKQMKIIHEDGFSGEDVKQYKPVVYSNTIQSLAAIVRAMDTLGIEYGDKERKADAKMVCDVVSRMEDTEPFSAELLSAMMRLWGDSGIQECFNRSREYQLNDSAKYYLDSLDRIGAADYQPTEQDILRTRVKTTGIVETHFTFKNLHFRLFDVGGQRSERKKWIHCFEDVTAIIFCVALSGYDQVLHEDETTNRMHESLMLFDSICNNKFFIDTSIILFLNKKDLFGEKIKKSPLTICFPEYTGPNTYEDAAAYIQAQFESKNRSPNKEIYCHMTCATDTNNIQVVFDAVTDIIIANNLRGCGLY
Avidin fluor = avidin bead compound fluorescence profile. fluorescence (KMESF) at 10 µM. Avidin beads, compound fluorescence 488/530 nm, flow cytometry; stronger effect = higher value. 0.38% of 220,000 active; in the data active means fluorescence above about 47
RGS8-Gao reg = regulators of human RGS8-Galphao interaction. P09471. multiplexed bead flow cytometry, RGS8-Galphao binding; actives lie on both sides. response (percent of control binding), % at 10 µM. 0.34% of 220,000 active. AID 1423; in the data active means response below about 60% or above about 140%; inactive means in between;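 further: Galphao activated as the GDP aluminium fluoride complex binding bead-coupled RGS8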
RGS7-Gao reg = human RGS7-Galphao interaction regulation | 0.35% of 220,000 active | P09471 | Multiplexed bead flow cytometry, RGS7-Galphao binding; actives lie on both sides | binding response (% of control), % at 10 µM | AID 1439; in the data active means binding response below about 49% or above about 150%; inconclusive means no clear call, values can overlap the other calls; inactive means in between;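 further: fluorescent Galphao held in activated GDP-AlF4 state binding bead-coupled RGS7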
RGS4-Gao reg = human RGS4-Galphao interaction regulation. AID 1415. 0.33% of 220,000 active. binding response (% of control), % at 10 µM. Multiplexed bead flow cytometry, RGS4-Galphao binding; actives lie on both sides; in the data active means binding response below about 49% or above about 150%; inactive means in between;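 further: fluorescent Galphao activated with aluminum fluoride binding bead-coupled RGS4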
* hit, by the source's call; ? = inconclusive; . = no result shown; [ ] = another dose, or the depositor's remark.

SMILES	GSH bead fluor	RGS16-Gao HTS	Avidin fluor	RGS8-Gao reg	RGS7-Gao reg	RGS4-Gao reg
O=S(=O)(Cc1ccc(Cl)cc1)Nc1ccc2c(c1)OCO2	15	101	48*	99	104	103
CN1C(=O)CC(N2CCC(C(N)=O)CC2)C1=O (stereo not given)	22	80	16	94	93	93
COc1ccc(S(=O)(=O)N(C)c2ccc(C(=O)N3CCC(C(N)=O)CC3)cc2)cc1	27	96	15	101	98	97
Cn1c(=O)[nH]c(=O)c2[nH]c(NCCCN3CCOCC3)nc21	26	121	48*	95	105	109
Cc1ccc(C(=O)Nc2ccc(CC(=O)O)cc2)o1	254*	97	6	100	98	97
COC(=O)CC1C(=O)NCCN1C(=O)CSc1nnc(Nc2ccc(C)cc2)s1 (stereo not given)	260*	103	17	101	106	99
N#C/C(=C\c1ccc(N2CCCCC2)o1)C(=O)Nc1cccc(Br)c1	60	136	60*	103	141	136
Cc1[nH]n(-c2ccccc2)c(=O)c1C=Nc1ccc(S(=O)(=O)N=C(N)N)cc1	.	101	9	99	?	103
O=C(CSc1nnc(-c2ccc(OC(F)F)cc2)o1)N1CCOCC1	18	95	17	99	98	98
CCN(CC)/C(=N/S(=O)(=O)c1ccc(C)cc1)c1ccccc1	10	102	11	101	106	104
N#CC1=C(N)Oc2n[nH]c(-c3cccs3)c2C1c1cccs1 (stereo not given)	16	101	48*	101	109	103
CCOC(=O)C(C)Sc1nc2c([nH]c3ccccc32)c(=O)n1C (stereo not given)	15	103	7	100	100	100
Cc1cccc(/C=C2\CS/C(=C\c3cccc(C)c3)C2=O)c1	43	94	5	92	90	88
CN1CCN(S(=O)(=O)c2cccc(C(=O)Nc3ccccc3N3CCOCC3)c2)CC1	12	99	12	100	102	100
Cc1nc([N+](=O)[O-])c(Br)n1CC(=O)c1ccc2ccccc2c1	38	104	50*	101	108	98
O=C1CSC(=S)N1c1cccnc1	266*	99	7	101	98	100
CC(NCc1cccs1)c1ccccc1 (stereo not given)	18	102	11	100	94	99
CCOCCCNC(=O)/C(C#N)=C/c1ccc(-c2ccc(S(=O)(=O)N3CCOCC3)cc2)o1	22	19	11	75	93	93
Cc1ccc(-n2c3c(c(=O)[nH]c2=O)C(NS(=O)(=O)c2ccc(C)cc2)(C(F)(F)F)C(=O)N3)cc1 (stereo not given)	15	103	17	102	101	100
Cc1onc(-c2ccccc2Cl)c1C(=O)OCC(=O)N1CCCc2ccccc21	267*	105	8	102	106	106
Cc1ccc(NC(CNS(=O)(=O)c2ccc(Cl)cc2)c2ccccc2)cc1 (stereo not given)	13	124	121*	94	255*[activator]	215*[activator]
COc1cccc(C(=O)N2CCN(C(=O)Cc3ccccc3)CC2)c1	22	104	54*	104	107	95
CC(C)(C)Cc1nnc(NS(=O)(=O)c2ccccc2)s1	15	102	12	102	97	99
Cc1nc2ccc(NC(=O)Cc3ccccc3F)cc2s1	17	102	53*	103	?	115
CCCCSc1nc(C)cc(NC(=S)Nc2ccc(OC)cc2)n1	26	99	4	101	100	101
S=C(NCc1ccncc1)NC1CCCC1	13	100	9	103	102	102
CCc1nnc(NC(=O)c2cc(S(=O)(=O)N3CCN(c4ccccc4)CC3)ccc2Cl)s1	61	101	14	101	100	104
COc1ccc(NC(=O)CCC(=O)OC(C(=O)c2ccccc2)c2ccccc2)cc1 (stereo not given)	27	101	55*	101	106	100
